About 83,000 compounds went through this panel and 20% of them were active in at least one assay; those are over-represented in the sample as a whole.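 Single-concentration screen, 48 h exposure, 96-well plates. Endpoint: percent growth. Below 10 = active.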 Unmarked numbers belong to inactive results. The source made the active and inactive calls.

28 compounds from PubChem BioAssay (NCI) can be followed below.

What all share (test): NCI-60 one-dose screen, 48 h (100 = growth as untreated, 0 = no growth, -100 = all killed)
What all share (conditions): 10 µM unless noted

Assay [1] concerns T-47D breast.
The test system of assay [2] is BT-549 breast.
Assay [3] has as its system MDA-MB-435 melanoma.
Assay [4] deals with SW-620 colon.
In assay [5] the test system is MCF7 breast.
Assay [6] concerns HCT-116 colon.
Assay [7] has as its system HCC-2998 colon.
Assay [8] deals with KM12 colon.

Regarding `COc1ccc(Cc2cnc(NC(=O)c3cc(C)oc3C)s2)cc1`, the growth is 31.8% in assay [1]; 50.7% in assay [2]; 0.623% (active) in assay [3]; 27.9% in assay [4]; 21.6% in assay [5]; 25.1% in assay [6]. For the same compound, the growth in assay [7] is 60.9%; in assay [8], 25.4%.
As for `CN(C)Cc1ccc(O)c(C(=O)O)c1`, the growth in assay [1] is 109%; in assay [2], 112%; in assay [3], 107%; in assay [4], 106%; in assay [5], 107%; in assay [6] it was 109%. Also, the growth was 109% in assay [7] and 108% in assay [8].
`COc1ccccc1N1CCCCC1`: the growth in assay [1] was 99.1%; in assay [2] it was 96%; in assay [3] it was 112%; in assay [4], 99.9%; in assay [5], 96.3%; in assay [6], 102%. Further, the growth is 110% in assay [7] and 107% in assay [8].
On to `CN1CCN(C(=O)c2ccc(NC(=O)c3cc4c(nn3)NCCN4Cc3cc(Cl)ccc3Cl)cc2)CC1`, for which the growth is 97.3% in assay [1]; 60.1% in assay [2]; 61.4% in assay [3]; 50.6% in assay [4]; 46% in assay [5]; 32% in assay [6]. The growth in assay [7] is 99.8%; in assay [8] it was 21.7%.
As for `COc1ccc(C2CC(c3ccc(Nc4nc(Nc5ccccc5)nc(Nc5ccccc5)n4)cc3)=NN2C(C)=O)cc1` (centres undefined), the growth is 73.4% in assay [1]; 166% in assay [2]; 93.7% in assay [3]; 104% in assay [4]; 129% in assay [5]; 96.5% in assay [6]. Also, the growth is 110% in assay [7] and 112% in assay [8].
Turning to `COCCOc1cc2ncnc(N3CCN(c4cc(S(C)(=O)=O)c(C)cc4Cl)CC3)c2cc1OCCOC`, the growth is 69.6% in assay [1]; 91.4% in assay [2]; 105% in assay [3]; 110% in assay [4]; 91.9% in assay [5]; 103% in assay [6]. Also, the figures for the growth in assay [7] and in assay [8] were 100% and 93.2%, respectively.
Turning to `COC1=CC(c2ccc[nH]2)=N/C1=C\c1[nH]c(C)c(C)c1CCC(=O)OCc1ccccc1`, the growth in assay [1] was 2.57% (active); in assay [2], -28.7% (active); in assay [3], -39% (active); in assay [4], -14.8% (active); in assay [5], 3.15% (active); in assay [6], -76% (active). Further, the growth was 6.09% (active) in assay [7] and -20.9% (active) in assay [8].
Regarding `COc1ccc(CNc2c3ccccc3nc3ccccc23)cc1`, the growth in assay [1] was 44.9%; in assay [2], 80.1%; in assay [3], 40.2%; in assay [4] it was 25.6%; in assay [5], 12.6%; in assay [6] it was 9.53% (active). Further, the results for the growth in assay [7] and in assay [8] were 38.6% and 33.2%, respectively.
For the compound `CS(=O)(=O)c1ccc(-c2cnn3ccc(-c4cccc(S(=O)(=O)C5CC5)c4)nc23)cc1`, the growth was -6.07% (active) in assay [1]; 53.4% in assay [2]; 59.1% in assay [3]; 74.2% in assay [4]; 18% in assay [5]; 55.5% in assay [6]. Besides, the growth in assay [7] was 75.4%; in assay [8] it was 62%.
With `NC(=O)c1c(NC(=O)c2ccc3ccccc3c2)sc2c1CCC(=O)C2`, the growth was 33.4% in assay [1]; 20.9% in assay [2]; 92.8% in assay [3]; 14.3% in assay [4]; 52.6% in assay [5]; 7.15% (active) in assay [6]. The growth was 107% in assay [7] and 34.9% in assay [8].
With `COc1c(B(O)O)cccc1-c1cc(C)c2c(ccc3[nH]ncc32)n1`, the growth in assay [1] was 84.1%; in assay [2], 23.1%; in assay [3], 92%; in assay [4], 63.5%; in assay [5], 71.8%; in assay [6] it was 41.7%. The growth was 105% in assay [7] and 83.1% in assay [8].
For `COc1cc2cc(NCc3cccc(Cl)c3)nc(C)c2cc1OC`, the growth was 52.7% in assay [1]; 23.1% in assay [2]; 4.19% (active) in assay [3]; 17% in assay [4]; 55.4% in assay [5]; 8.02% (active) in assay [6]. For the same compound, the growth in assay [7] is 38.9%; in assay [8], 38.8%.
On to `CC(C)(Sc1cc(C(C)(C)C)c(OC(=O)CCCC(=O)O)c(C(C)(C)C)c1)Sc1cc(C(C)(C)C)c(OC(=O)CCCC(=O)O)c(C(C)(C)C)c1`, for which the growth in assay [1] is 49.5%; in assay [2], 39.8%; in assay [3], 27.8%; in assay [4] it was 41.4%; in assay [5] it was 30%; in assay [6], 15.9%. Besides, the figures for the growth in assay [7] and in assay [8] were 22.1% and 10.9%, respectively.
For `CCCCNCCCCCNc1cc(OC)cc2cccnc12`, the growth in assay [1] was 79.4%; in assay [2] it was 91%; in assay [3], 102%; in assay [4], 100%; in assay [5], 84.6%; in assay [6] it was 85.9%. For the same compound, the growth is 95.4% in assay [7] and 114% in assay [8].
`COC12C=C/C(=C(/C(=O)OCc3ccncc3)C(=O)CCCCCCCCC3(OC)C=C/C(=C(/C(=O)OCc4ccncc4)C(=O)CCCCCCCC1)O3)O2`: the growth in assay [1] is 8.61% (active); in assay [2] it was -14.7% (active); in assay [3], -53.8% (active); in assay [4], 9.25% (active); in assay [5], -42.2% (active); in assay [6], -62.2% (active). Moreover, the growth in assay [7] was -83.4% (active); in assay [8] it was -77.2% (active).
Turning to `CN1C(=O)/C(=C\c2c(Cl)cccc2Cl)c2ccccc21`, the growth in assay [1] is 90.3%; in assay [2], 98.7%; in assay [3], 7.16% (active); in assay [4], 66.3%; in assay [5], 68.7%; in assay [6] it was 91.9%. Moreover, the growth in assay [7] was 80.4%; in assay [8] it was 62.3%.
As for `COc1cc(NS(=O)(=O)c2ccc(-c3cnc(C4CC4)o3)cc2)ccc1F`, the growth in assay [1] is 33.6%; in assay [2], 44.6%; in assay [3], -21.3% (active); in assay [4], 18%; in assay [5], 12.7%; in assay [6], 20.9%. Further, the growth in assay [7] is 38.4%; in assay [8], 20.7%.
As to `Nc1cc(C(=O)NC[C@H]2CN(c3ccc(N4CCC(C(=O)O)CC4)cc3)C(=O)O2)ccc1Cl`, the growth in assay [1] was 98.3%; in assay [2] it was 104%; in assay [3] it was 108%; in assay [4] it was 97.7%; in assay [5], 95.3%; in assay [6], 105%. Moreover, the growth in assay [7] was 107%; in assay [8], 100%.
In the case of `CCN(CC)S(=O)(=O)c1ccc(S(=O)(=O)N2CCC[C@@H](C(=O)N3CCN(c4nc(C(C)C)no4)CC3)C2)cc1`, the growth in assay [1] was 43.1%; in assay [2] it was 62.9%; in assay [3], 55.7%; in assay [4] it was 79.5%; in assay [5] it was 50.7%; in assay [6] it was 51.8%. Further, the values for the growth in assay [7] and in assay [8] were 78.7% and 77.4%, respectively.
In the case of `COc1ccc2c(c1)N(CCO)C1=C(C(=O)OC1)C2c1cccc(F)c1` (centres undefined), the growth was 56.7% in assay [1]; 50% in assay [2]; -40.6% (active) in assay [3]; 26.9% in assay [4]; 18.1% in assay [5]; 4.87% (active) in assay [6]. The growth was 4.78% (active) in assay [7] and 15.5% in assay [8].
With `O=C1C(=O)N(Cc2ccc(-c3ccccc3)cc2)c2ccc(OC(F)(F)F)cc21`, the growth in assay [1] is 49.7%; in assay [2], 0.708% (active); in assay [3], 38%; in assay [4], 23.5%; in assay [5], 11.6%; in assay [6] it was 9.92% (active). Besides, the results for the growth in assay [7] and in assay [8] were 36.6% and 12.5%, respectively.
As to `O=c1c2ccccc2n2cnc3ccc(Cl)c1c32`, the growth in assay [1] was 54.4%; in assay [2], 75.4%; in assay [3], 90.5%; in assay [4] it was 79.2%; in assay [5] it was 75%; in assay [6], 65.7%. Further, the values for the growth in assay [7] and in assay [8] were 103% and 84.3%, respectively.
Take `O=C(N(c1ccccc1)c1ccccc1)n1cc(I)c2nc(Cl)nc(Cl)c21`: the growth was 61.2% in assay [1]; 47.4% in assay [2]; 37.4% in assay [3]; 26% in assay [4]; 25.5% in assay [5]; 25.7% in assay [6]. In addition, the growth was 93.3% in assay [7] and 44.1% in assay [8].
Consider `Cc1cc(C)c2c(c1)N(C)c1ncnc(-n3cnc4cc(C)ccc43)c1CC2C` (centres undefined), for which the growth was 28.8% in assay [1]; 29.8% in assay [2]; 8.39% (active) in assay [3]; 21.4% in assay [4]; 17.1% in assay [5]; 11.1% in assay [6]. In addition, the growth in assay [7] is 52.1%; in assay [8], 22.7%.
With `Cc1ccc(-c2nc([P+](c3ccccc3)(c3ccccc3)c3ccccc3)c(S(=O)(=O)c3ccc(C)cc3)o2)cc1`, the growth in assay [1] is 18.6%; in assay [2], 8.67% (active); in assay [3] it was -2.81% (active); in assay [4] it was -70.3% (active); in assay [5] it was 13.5%; in assay [6] it was -68.6% (active). For the same compound, the figures for the growth in assay [7] and in assay [8] were 38.3% and 18.8%, respectively.
Take `O=C(c1nn(-c2ccccc2)c2c1CC(NCc1ccc(F)cc1)CC2)N1CCCCC1` (centres undefined): the growth was 93.6% in assay [1]; 84.6% in assay [2]; 98.9% in assay [3]; 110% in assay [4]; 88.1% in assay [5]; 90.5% in assay [6]. The growth was 104% in assay [7] and 102% in assay [8].
In the case of `CC(=O)N1N=C(c2ccc(Nc3nc(Nc4ccccc4)nc(Nc4ccccc4)n3)cc2)CC1c1ccccc1` (centres undefined), the growth in assay [1] is 46.5%; in assay [2], 87.2%; in assay [3], 101%; in assay [4] it was 99%; in assay [5] it was 67.5%; in assay [6], 77.1%. For the same compound, the growth in assay [7] is 99.2%; in assay [8], 89.6%.
As to `C=C1C(=O)O[C@H]2[C@H]1CC/C(COC(=O)c1cc3ccccc3s1)=C\CC[C@@]1(C)O[C@@H]21`, the growth in assay [1] is -50.2% (active); in assay [2], -59% (active); in assay [3], -71% (active); in assay [4], -67.4% (active); in assay [5] it was -41.9% (active); in assay [6], -83.8% (active). For the same compound, the growth in assay [7] is -76.6% (active); in assay [8] it was -59.7% (active).
